In the supplement of paper PMC8728848:
Shown is part of a subset that was picked to be rich in the strongest signals.

What was measured:
Assay in all cases: glycan array binding signal (z-score within array); higher = stronger binding
Settings in all cases: glycan notation: IUPAC condensed, linker removed
[1] = biological target: GalNAc(a1-3)GalNAc
Summary of the method: (§1)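 The binding signal is a Z-score computed within each array and averaged over linkers. Arrays of the same protein sequence at different concentrations or buffers were also averaged together. Data originate from 3228 arrays in the Consortium for Functional Glycomics database, kept only where the protein sequence was available.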

[2] = biological target: GalNAc(b1-4)GlcNAc(b1-2)Man(a1-3)[GalNAc(b1-4)GlcNAc(b1-2)Man(a1-6)]Man(b1-4)GlcNAc(b1-4)GlcNAc
Summary of the method: as §1

[3] = biological target: GalNAc(b1-4)GlcNAc(b1-3)GalNAc(b1-4)GlcNAc
Summary of the method: as §1

[4] = biological target: Glc(a1-6)Glc(a1-6)Glc
Summary of the method: as §1

[5] = biological target: GlcA(b1-3)Gal
Summary of the method: as §1

[6] = biological target: GlcNAc(b1-2)Man(a1-3)[GlcNAc(b1-4)][GlcNAc(b1-2)Man(a1-6)]Man(b1-4)GlcNAc(b1-4)[Fuc(a1-6)]GlcNAc
Summary of the method: as §1

[7] = biological target: GlcNAc(b1-3)Gal(b1-4)GlcNAc(b1-2)[GlcNAc(b1-3)Gal(b1-4)GlcNAc(b1-6)]Man(a1-6)[GlcNAc(b1-3)Gal(b1-4)GlcNAc(b1-2)Man(a1-3)]Man(b1-4)GlcNAc(b1-4)GlcNAc
Summary of the method: as §1

[8] = biological target: GlcNAc(b1-3)Gal(b1-4)GlcNAc(b1-3)Gal(b1-4)GlcNAc(b1-2)Man(a1-3)[GlcNAc(b1-3)Gal(b1-4)GlcNAc(b1-3)Gal(b1-4)GlcNAc(b1-2)Man(a1-6)]Man(b1-4)GlcNAc(b1-4)[Fuc(a1-6)]GlcNAc
Summary of the method: as §1

[9] = biological target: GlcNAc(b1-3)Gal(b1-4)GlcNAc(b1-3)Gal(b1-4)GlcNAc(b1-2)[GlcNAc(b1-3)Gal(b1-4)GlcNAc(b1-3)Gal(b1-4)GlcNAc(b1-6)]Man(a1-6)[GlcNAc(b1-3)Gal(b1-4)GlcNAc(b1-3)Gal(b1-4)GlcNAc(b1-2)Man(a1-3)]Man(b1-4)GlcNAc(b1-4)[Fuc(a1-6)]GlcNAc
Summary of the method: as §1

[10] = biological target: GlcNAc(b1-3)Gal(b1-4)GlcNAc(b1-3)GalNAc
Summary of the method: as §1

[11] = biological target: Kdn(a2-3)Gal(b1-4)[Fuc(a1-3)]GlcNAc
Summary of the method: as §1

[12] = biological target: Man(a1-2)Man(a1-2)Man(a1-3)Man
Summary of the method: as §1

[13] = biological target: Neu5Ac(a2-3)Gal(b1-3)GalNAc
Summary of the method: as §1

[14] = biological target: Neu5Ac(a2-3)Gal(b1-3)GalNAc6S
Summary of the method: as §1

[15] = biological target: Neu5Ac(a2-3)Gal(b1-3)GlcNAc(b1-6)GalNAc
Summary of the method: as §1

[16] = biological target: Neu5Ac(a2-3)Gal(b1-3)[Fuc(a1-4)]GlcNAc(b1-3)Gal(b1-3)[Fuc(a1-4)]GlcNAc
Summary of the method: as §1

[17] = biological target: Neu5Ac(a2-3)Gal(b1-3)[Neu5Ac(a2-6)]GlcNAc(b1-3)[Fuc(a1-3)[Gal(b1-4)]GlcNAc(b1-6)]Gal(b1-4)Glc
Summary of the method: as §1

[18] = biological target: Neu5Ac(a2-3)Gal(b1-4)GlcNAc(b1-3)Gal(b1-4)GlcNAc(b1-3)[Neu5Ac(a2-3)Gal(b1-4)GlcNAc(b1-3)Gal(b1-4)GlcNAc(b1-6)]GalNAc
Summary of the method: as §1

[19] = biological target: Neu5Ac(a2-3)Gal(b1-4)GlcNAc(b1-6)[Gal(b1-3)]GalNAc
Summary of the method: as §1

[20] = biological target: Neu5Ac(a2-3)Gal(b1-4)[Fuc(a1-3)]GlcNAc(b1-3)Gal(b1-4)GlcNAc
Summary of the method: as §1

[21] = biological target: Neu5Ac(a2-6)Gal(b1-4)GlcNAc(b1-2)Man(a1-3)[Neu5Ac(a2-6)Gal(b1-4)GlcNAc(b1-2)Man(a1-6)]Man(b1-4)GlcNAc(b1-4)[Fuc(a1-6)]GlcNAc
Summary of the method: as §1

[22] = biological target: Neu5Ac(a2-6)Gal(b1-4)GlcNAc(b1-3)Gal(b1-4)GlcNAc(b1-3)Gal(b1-4)GlcNAc
Summary of the method: as §1

[23] = biological target: Neu5Ac(a2-6)Gal(b1-4)GlcNAc(b1-3)Gal(b1-4)GlcNAc(b1-3)Gal(b1-4)GlcNAc(b1-2)Man(a1-3)[Neu5Ac(a2-6)Gal(b1-4)GlcNAc(b1-3)Gal(b1-4)GlcNAc(b1-3)Gal(b1-4)GlcNAc(b1-2)Man(a1-6)]GalNAc
Summary of the method: as §1

[24] = biological target: Neu5Ac(a2-6)Gal(b1-4)GlcNAc(b1-3)GalNAc
Summary of the method: as §1

[25] = biological target: Neu5Ac(a2-8)Neu5Ac(a2-3)[GalNAc(b1-4)]Gal(b1-4)Glc
Summary of the method: as §1

[26] = biological target: Neu5Ac(a2-8)Neu5Ac(a2-8)Neu5Ac(a2-3)Gal(b1-4)Glc
Summary of the method: as §1

[27] = biological target: Neu5Ac(a2-8)Neu5Gc(a2-3)Gal(b1-4)GlcNAc
Summary of the method: as §1

[28] = biological target: Neu5Gc(a2-3)Gal(b1-3)[Fuc(a1-4)]GlcNAc
Summary of the method: as §1

B1: PX14343F-bfa-562-20-562 (Bacteroides fragilis) (protein)
chain: CDDFLDSFPQDTVTNENFWKSKEDADKVLVDIYASLLPKDAIFFDEAMSDNAYLVWDWWGGAQQVANGSYTTSGEIPTNRWNGSYEVIRKCWFLLEGIEKIEDISEQDKNKIIGETYFMLAYNYYVLTSYFGDVPLVTKTLAIPESKQLVRTPKAEVVDYAINKLKEAAVMLEGLSQEKGRVTADACRFLIARMYLYNGDYSNVLETVKLLEGKYQLYREGDTPYEDLFSGVAENSCEVILSVVCDKRVGEIYTSHGGNGIMLLKGITGEDPYRGVTPSGSLVDAYPMADGRLIHEAGSSYDPKKPYEGRDPRFYQSIVYPTGQIKYLDVETGTVKERLYDPEDPTTVPEHQYNYSQPSATGYMWNKYIDYSVYAMNSVWDCTNDIIVFRYADVLLMKAEALLQTKGESAKEEVCNLIDQLRDRCSCGRVHRENYNSKDELMELLKNERRIELANEGLRYMDLIRWKDAEKNTIVTGVGLTGQMYGAYMRKDGVGKDDKTVDVDNTPRRYIETRYFNASKGYLFPIPQKERDLNPNLTQNPNW
Q: B1 was tested. Which “glycan array binding signal (z-score)” value [1] did it give?
A: 0.306

Q: What about the “glycan array binding signal (z-score)” value [2] of the same binder?
A: 2.1

Q: What about the “glycan array binding signal (z-score)” value [3] of the same binder?
A: 0.152

Q: What about the “glycan array binding signal (z-score)” value [4] of the same binder?
A: -0.43

Q: And the “glycan array binding signal (z-score)” value [5]?
A: -0.822

Q: What about the “glycan array binding signal (z-score)” value [6] of the same binder?
A: -0.489

Q: And the “glycan array binding signal (z-score)” value [7]?
A: 1.87

Q: What about the “glycan array binding signal (z-score)” value [8] of the same binder?
A: 1.72

Q: What about the “glycan array binding signal (z-score)” value [9] of the same binder?
A: 0.546

Q: And the “glycan array binding signal (z-score)” value [10]?
A: 0.486

Q: What about the “glycan array binding signal (z-score)” value [11] of the same binder?
A: -0.468

Q: What about the “glycan array binding signal (z-score)” value [12] of the same binder?
A: -0.59

Q: And the “glycan array binding signal (z-score)” value [13]?
A: -0.546

Q: And the “glycan array binding signal (z-score)” value [14]?
A: -0.506

Q: What about the “glycan array binding signal (z-score)” value [15] of the same binder?
A: 1.15

Q: What about the “glycan array binding signal (z-score)” value [16] of the same binder?
A: -0.121

Q: And the “glycan array binding signal (z-score)” value [17]?
A: -0.957

Q: And the “glycan array binding signal (z-score)” value [18]?
A: 1.61

Q: What about the “glycan array binding signal (z-score)” value [19] of the same binder?
A: -0.723

Q: What about the “glycan array binding signal (z-score)” value [20] of the same binder?
A: 0.262

Q: And the “glycan array binding signal (z-score)” value [21]?
A: 1.09

Q: What about the “glycan array binding signal (z-score)” value [22] of the same binder?
A: -0.047

Q: And the “glycan array binding signal (z-score)” value [23]?
A: 2.16

Q: And the “glycan array binding signal (z-score)” value [24]?
A: -0.734

Q: What about the “glycan array binding signal (z-score)” value [25] of the same binder?
A: 1.74

Q: What about the “glycan array binding signal (z-score)” value [26] of the same binder?
A: 0.121

Q: And the “glycan array binding signal (z-score)” value [27]?
A: 19.1

Q: What about the “glycan array binding signal (z-score)” value [28] of the same binder?
A: -0.055
